Test results: PubChem BioAssay (EPA / NIEHS)
Records with an inconclusive call do not appear. Calls of active or inactive are those of the source. Rule for the calls, unless noted: active = hit-call score of the fitted dose curve at least 0.9, where 1 is the maximum; inactive = score below 0.9.

Columns and labels:
[1] = TOX21_TRB_BLA_Agonist_Followup_viability: Viability Assessment in the Tox21 Thyroid Hormone Receptor beta Agonism Beta-lactamase (BLA) Follow-Up Assay (AID 2283956; active = hit-call score of the fitted dose curve at least 0.9, where 1 is the maximum)
Summary of the method: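 Viability was read as CellTiter-Glo luminescence in the same wells as the TRb-bla agonist read-out. HEK293T GAL4-TRb LBD cells were treated for 18 h (37C, 5% CO2) at 11 concentrations in triplicate. Fits were bidirectional versus DMSO baseline.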

[2] = CCTE_Shafer_MEA_dev_firing_rate_mean: CCTE's Neural Network Formation Assay for Mean Firing Rate, Shafer Lab (AID 2284031);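 for AC50: curve fitted for loss of firing so AC50 reflects decreased mean firing rate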
Summary of the method: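 Read-out: spike count/recording length, averaged over active electrodes, then AUC across days 5, 7, 9, 12. Rat cortical cultures on MEA; continuous 12-day exposure, media and treatment renewed DIV 5, 9; DMSO baseline.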

[3] = CCTE_Shafer_MEA_dev_per_burst_spike_percent: CCTE's Neural Network Formation Assay for Percent of Spikes in a Burst, Shafer Lab (AID 2284032);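 for AC50: fitted as a decrease in burst spike percentage below DMSO baseline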
Summary of the method: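 Value is trapezoidal AUC over recordings on days 5, 7, 9 and 12 of the well-mean fraction of spikes falling in single-electrode bursts; rat cortical cultures exposed continuously from plating, treatment renewed DIV 5 and 9, fitted downward against DMSO.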

[4] = CCTE_Shafer_MEA_dev_active_electrodes_number: CCTE's Neural Network Formation Assay for Number of Active Electrodes, Shafer Lab (AID 2284040; active = hit-call score of the fitted dose curve at least 0.9, where 1 is the maximum;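 for AC50: potency for loss of active electrodes versus DMSO so lower counts are hits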)
Summary of the method: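 Developing rat cortical networks on MEAs, exposed DIV 0–12. Value is the AUC of active-electrode counts (≥5 spikes/min) from days 5, 7, 9, 12, relative to DMSO.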

[5] = CCTE_Shafer_MEA_dev_burst_rate: CCTE's Neural Network Formation Assay for Burst Rate, Shafer Lab (AID 2284042);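 for AC50: potency for loss of burst rate below DMSO control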
Summary of the method: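 Rat primary cortical cultures on PEI/laminin MEA; compound from plating, re-dosed at DIV 5, 9 media change. Single-electrode bursts/recording length, well mean of active electrodes; AUC over DIV 5–12 recordings; loss-of-signal vs DMSO.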

[6] = CCTE_Shafer_MEA_dev_bursting_electrodes_number: CCTE's Neural Network Formation Assay for Number of Bursting Electrodes, Shafer Lab (AID 2284043; active = hit-call score of the fitted dose curve at least 0.9, where 1 is the maximum;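 for AC50: potency is for loss of bursting electrodes relative to DMSO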)
Summary of the method: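 Counted: electrodes with burst rate ≥1 per 2 min in each well. Cells: primary rat cortex, 1.5 x 10^5/well, on 16-electrode MEA wells. Exposure: DIV 0–12, compound renewed DIV 5 and 9. Recording days 5, 7, 9, 12; AUC vs DMSO baseline.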

[7] = CCTE_Shafer_MEA_dev_per_burst_interspike_interval: CCTE's Neural Network Formation Assay for Burst Interspike Interval, Shafer Lab (AID 2284044);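 for AC50: potency for a decrease of within-burst interspike interval below DMSO level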
Summary of the method: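 Mean interspike interval within single-electrode bursts, averaged over bursting electrodes, from rat cortical cultures on MEA plates recorded on days 5, 7, 9 and 12. Continuous compound exposure from plating; trapezoidal AUC fitted downward relative to DMSO.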

[8] = CCTE_Shafer_MEA_dev_burst_duration_mean: CCTE's Neural Network Formation Assay for Mean Burst Duration, Shafer Lab (AID 2284045);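 for AC50: curve fitted for loss meaning shorter burst duration than DMSO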
Summary of the method: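 Network-formation assay in primary rat cortical neurons; treatment spans twelve days of development. Mean burst duration per well is integrated by trapezoidal AUC and fitted in the loss-of-signal direction against DMSO baseline.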

[9] = CCTE_Shafer_MEA_dev_interburst_interval_mean: CCTE's Neural Network Formation Assay for Mean Interburst Interval, Shafer Lab (AID 2284046);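 note: well-mean interburst interval of bursting electrodes as AUC over four recording days; curve fitted for decrease in interburst interval relative to DMSO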
Summary of the method: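 Rat cortical neurons, 1.5 x 10^5 cells/well, 48-well MEA; compound from day 0 through DIV 12, media and treatment renewed DIV 5/9. Recordings DIV 5, 7, 9, 12; well-mean interburst interval → trapezoidal AUC, loss direction vs DMSO.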

[10] = CCTE_Shafer_MEA_dev_inter_network_spike_interval_mean: CCTE's Neural Network Formation Assay for Mean Inter-network Spike Interval, Shafer Lab (AID 2284047)
Summary of the method: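 Primary rat cortical neurons on PEI-coated 48-well MEAs (16 electrodes/well) were exposed from plating day 0 to DIV 12, with dosing renewed at DIV 5 and 9. Recordings at DIV 5, 7, 9, 12 were collapsed by trapezoidal AUC, loss-of-signal fit vs DMSO.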

[11] = CCTE_Shafer_MEA_dev_network_spike_number: CCTE's Neural Network Formation Assay for Number of Network Spikes, Shafer Lab (AID 2284048);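 note: synchronized bursts across electrodes counted on days 5 7 9 12 and integrated as AUC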;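 for AC50: fit as a loss of signal meaning fewer network spikes than DMSO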
Summary of the method: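 Extracellular recordings from 16-electrode wells track network formation in rat cortical cultures under continuous treatment from plating. The endpoint is network spike number, expressed as AUC across DIV 5–12 relative to DMSO vehicle.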

[12] = CCTE_Shafer_MEA_dev_spike_duration_mean: CCTE's Neural Network Formation Assay for Mean Spike Duration, Shafer Lab (AID 2284051);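 note: mean network spike duration pooled as area under curve over DIV 5 to 12 recordings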;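 for AC50: potency for a decrease in mean network spike duration versus DMSO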
Summary of the method: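 Rat cortical primary cultures, 48-well MEA (16 electrodes/well); compound from plating, renewed DIV 5, 9. Network spike duration (AxIS adaptive detector) recorded DIV 5/7/9/12, combined as trapezoidal AUC; loss direction vs DMSO.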

[13] = CCTE_Shafer_MEA_dev_network_spike_duration_std: CCTE's Neural Network Formation Assay for Standard Deviation of Network Spike Duration, Shafer Lab (AID 2284052);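 note: area under curve of spike duration SD across recording days 5 to 12; hits are decreases in network spike duration SD versus DMSO vehicle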
Summary of the method: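 Rat cortical cultures, 1.5 x 10^5 cells/well, exposed continuously from plating to DIV 12 with media/compound renewal at DIV 5, 9. Spontaneous activity recorded DIV 5/7/9/12, AxIS adaptive spike detector; AUC across days; negative direction vs DMSO.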

[14] = CCTE_Shafer_MEA_dev_per_network_spike_spike_number_mean: CCTE's Neural Network Formation Assay for Mean Number of Spikes in a Network Spike, Shafer Lab (AID 2284053)
Summary of the method: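 Rat cortical primary cultures on 48-well MEA; compound from day 0, re-dosed with full media change DIV 5, 9. Recorded DIV 5, 7, 9, 12; spikes in 0.05 s window at network-spike peak ÷ total network spikes; AUC; loss vs DMSO.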

[15] = CCTE_Shafer_MEA_dev_per_network_spike_spike_percent: CCTE's Neural Network Formation Assay for Percent of Spikes in a Network Spike, Shafer Lab (AID 2284054)
Summary of the method: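 Developing networks of rat cortical neurons are dosed at day 0 and recorded extracellularly four times up to day 12. The endpoint is the area under the curve of percent spikes in network spikes, fitted in the negative direction relative to DMSO.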

[16] = CCTE_Shafer_MEA_dev_LDH: CCTE's Lactate Dehydrogenase Assay for Cytotoxicity in the Neural Network Formation Assay, Shafer Lab (AID 2284068; active = hit-call score of the fitted dose curve at least 0.9, where 1 is the maximum;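 note: exposure for twelve days from plating with re-dosing on DIV 5 and 9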)
Summary of the method: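 Rat cortical primary neurons, MEA culture; dosing day 0–12, full medium plus compound exchange DIV 5, 9. Read-out: LDH enzyme activity, spectrophotometric. DMSO = negative control/baseline; signal loss → cytotoxicity.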

[17] = CCTE_Shafer_MEA_dev_mutual_information_norm: CCTE's Neural Network Formation Assay for Mutual Information Normalization, Shafer Lab (AID 2284091);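 for AC50: mutual information between electrodes summarised as area under curve across four recording days; potency is for a decrease in mutual information relative to DMSO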
Summary of the method: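 Exposure of primary rat cortical neurons began at plating and ran to DIV 12, with full media and treatment renewal after DIV 5 and 9 recordings. Mutual information AUC (DIV 5–12) was analysed for loss versus DMSO.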

[18] = CCTE_Shafer_MEA_dev_correlation_coefficient_mean: CCTE's Neural Network Formation Assay for Mean Correlation Coefficient, Shafer Lab (AID 2284093);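 for AC50: well mean pairwise spike train correlation integrated as AUC over recording days 5 to 12; potency fitted for loss of correlation relative to DMSO vehicle wells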
Summary of the method: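 Rat cortical cultures, 1.5 x 10^5 cells/well, dosed from day 0 for 12 days. Spontaneous spikes recorded DIV 5/7/9/12; electrode-pair correlation coefficients averaged, AUC taken. Fit in loss direction vs DMSO.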

[19] = UKN2_HCS_IMR90_neural_migration: University of Konstanz (UKN) Leist Lab Neural Crest Cell Migration Assay in human induced IMR90 Pluripotent Stem Cells (UKN2) (AID 2284204); conditions: actives raise or lower the signal
Summary of the method: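 Using a 96-well stopper format with PLO/laminin/fibronectin coating, neural crest cells from iPSC migrate in cytokine-supplemented N2-S medium; after 24 h, chemicals are applied for a further 24 h, then cells are imaged after dye staining.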

Measured: AC50

CCCCCCC(C)O (stereo not drawn)
inactive: [1]

CCCCC(CC)COC(=O)c1cc(Br)c(Br)c(Br)c1Br (stereo not drawn)
inactive: [2] | [5] | [7] | [8] | [10] | [11] | [13] | [17]
active: [3] 18.8 µM | [4] 18.7 µM | [6] 18.8 µM | [9] 16.8 µM | [12] 17.7 µM | [14] 18.8 µM | [15] 18.9 µM | [16] 15.9 µM | [18] 18.8 µM

C[C@]12CC[C@H]3C(=CCc4cc(O)ccc43)[C@@H]1CCC2=O
inactive: [1]

COc1cc(C)c(/C=C/C(C)=C/C=C/C(C)=C/C(=O)O)c(C)c1C
inactive: [1]

Nc1ncn([C@H]2C[C@H](O)[C@@H](CO)O2)c(=O)n1
inactive: [1]

CC1=C(/C=C/C(C)=C\C=C\C(C)=C\C(=O)O)C(C)(C)CCC1
inactive: [1]

CC(C)CC(=O)O
inactive: [1]

Cc1cc(-n2c(=O)[nH]c(=O)n(C)c2=O)ccc1Oc1ccc(S(=O)(=O)C(F)(F)F)cc1
inactive: [1]

Cc1cc(C)nc(NS(=O)(=O)c2ccc(N)cc2)n1
inactive: [1]

CCCCCCC(O)CO (stereo not drawn)
inactive: [1]

CC(=O)OCCC(C)CC(C)(C)C (stereo not drawn)
inactive: [1]

C=C(NC(=O)C(=C)NC(=O)c1csc(C2=NC3c4csc(n4)C4NC(=O)c5csc(n5)C(C(C)(O)C(C)O)NC(=O)C5CSC(=N5)/C(=C/C)NC(=O)C(C(C)O)NC(=O)c5csc(n5)C3(CC2)NC(=O)C(C)NC(=O)C(=C)NC(=O)C(C)NC(=O)C(C(C)CC)NC2C=Cc3c(C(C)O)cc(nc3C2O)C(=O)OC4C)n1)C(N)=O (stereo not drawn)
inactive: [1]

CC1=C(/C=C/C(C)=C/C=C/C(C)=C\C(=O)O)C(C)(C)CCC1
inactive: [1]

C=C(c1ccc(C(=O)O)cc1)c1cc2c(cc1C)C(C)(C)CCC2(C)C
inactive: [1]

CC(C)(C)c1cc(C(C)(C)C)c(O)c(C(C)(C)C)c1
inactive: [1]

CC(C)(C)CC(C)(C)c1ccc(O)c(Cc2ccc(Cl)cc2Cl)c1
inactive: [1]

Nc1ccc(S(N)(=O)=O)cc1
inactive: [1]

CC(CCO)CCCC(C)(C)O (stereo not drawn)
inactive: [1]

CCC(C)c1cc(C(C)(C)C)c(O)c(C(C)(C)C)c1 (stereo not drawn)
inactive: [1]

O=Cc1ccccc1S(=O)(=O)O
inactive: [1]

C[Si](C)O[Si](C)(C)O[Si](C)(C)O[Si](C)C
inactive: [1]

CSCC[C@H](NC(=O)[C@H](Cc1ccc(OS(=O)(=O)O)cc1)NC(=O)[C@@H](N)CC(=O)O)C(=O)NCC(=O)N[C@@H](Cc1c[nH]c2ccccc12)C(=O)N[C@@H](CCSC)C(=O)N[C@@H](CC(=O)O)C(=O)N[C@@H](Cc1ccccc1)C(N)=O
inactive: [1]

N[C@@H](Cc1cc(I)c(Oc2cc(I)c(O)c(I)c2)c(I)c1)C(=O)O
inactive: [1]

Oc1ccccc1
inactive: [1]

OCCCCC(O)CO (stereo not drawn)
inactive: [1]

O=[As]O
active: [2] 2.14 µM | [3] 1.4 µM | [4] 1.41 µM | [5] 2.42 µM | [6] 1.23 µM | [7] 2.43 µM | [8] 2.5 µM | [9] 1.69 µM | [11] 1.28 µM | [12] 1.14 µM | [13] 1.08 µM | [14] 1.14 µM | [15] 1.14 µM | [16] 1.09 µM | [17] 1.15 µM | [18] 0.996 µM
inactive: [10]

NCCc1cc(O)c(O)cc1O
active: [3] 6.25 µM | [4] 4.79 µM | [6] 4.29 µM | [12] 5.15 µM | [14] 4.47 µM | [15] 10.1 µM | [16] 6.82 µM | [17] 3.2 µM | [18] 5.28 µM
inactive: [2] | [5] | [7] | [8] | [9] | [10] | [11] | [13]

[O-][Cl+3]([O-])([O-])O
inactive: [19]

Cn1nc(C(F)(F)F)c(CS(=O)(=O)C2=NOC(C)(C)C2)c1OC(F)F
inactive: [5] | [8] | [9] | [10] | [11] | [13] | [15] | [17] | [19]
active: [2] 91.6 µM | [3] 80.9 µM | [4] 73.6 µM | [6] 87.5 µM | [7] 26.3 µM | [12] 31.2 µM | [14] 50 µM | [16] 80.6 µM | [18] 32.7 µM

CCOP(=O)(OCC)SCSC(C)(C)C
inactive: [2] | [3] | [5] | [7] | [8] | [9] | [10] | [11] | [12] | [13] | [14] | [15] | [17] | [18] | [19]
active: [4] 16.2 µM | [6] 9.83 µM | [16] 49.5 µM

CC(=O)[O-].CC(=O)[O-].O.O.O.[Pb+2]
inactive: [2] | [5] | [7] | [8] | [9] | [10] | [13] | [17]
active: [3] 23.5 µM | [4] 22.3 µM | [6] 18.5 µM | [11] 2.98 µM | [12] 22.2 µM | [14] 20.2 µM | [15] 15 µM | [16] 23.7 µM | [18] 19.7 µM | [19] 32.8 µM

CC(=O)[O-].[Tl+]
active: [13] 12.1 µM
inactive: [2] | [3] | [4] | [5] | [6] | [7] | [8] | [9] | [10] | [11] | [12] | [14] | [15] | [16] | [17] | [18] | [19]
